Molecules are shown by their SMILES. Active and inactive are the calls of the source. Unless noted, the rule behind the calls is not given here.

A short description of test [1]: anti-His antibody binders, primary screen, artefact control for SMM control protein annotation, biochemical, small-molecule microarray, 635 nm fluorescence (AID 1128).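 Note: score merges feature fluorescence with signal-to-noise for each printed compound spot.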 The following applies: anti-His Alexa647 antibody binding, higher = more signal.
Test [2] has as its system Human papillomavirus type 1a E7 protein (residues 1-88). As to the kind of experiment: HPV1a E7 small-molecule binders, primary screen, biochemical, small-molecule microarray, residues 1-88, 635 nm (AID 1129). The following applies: small-molecule microarray binding, fluorescence 635 nm; higher = more signal.
The target of test [3] is Focal adhesion kinase 1 (Homo sapiens) (UniProt Q05397). The test can be described thus: small-molecule microarray binders of FAK, primary screen, biochemical, 635/667 nm fluorescence, BSA, DTT (AID 1130).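 Note: composite of spot emission at 667 nm and signal to noise over triplicate slides.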 The following applies: PTK2 binding, 635 nm fluorescence, higher = more signal.
Chain of Focal adhesion kinase 1 (Homo sapiens) (Q05397 whole entry, looked up): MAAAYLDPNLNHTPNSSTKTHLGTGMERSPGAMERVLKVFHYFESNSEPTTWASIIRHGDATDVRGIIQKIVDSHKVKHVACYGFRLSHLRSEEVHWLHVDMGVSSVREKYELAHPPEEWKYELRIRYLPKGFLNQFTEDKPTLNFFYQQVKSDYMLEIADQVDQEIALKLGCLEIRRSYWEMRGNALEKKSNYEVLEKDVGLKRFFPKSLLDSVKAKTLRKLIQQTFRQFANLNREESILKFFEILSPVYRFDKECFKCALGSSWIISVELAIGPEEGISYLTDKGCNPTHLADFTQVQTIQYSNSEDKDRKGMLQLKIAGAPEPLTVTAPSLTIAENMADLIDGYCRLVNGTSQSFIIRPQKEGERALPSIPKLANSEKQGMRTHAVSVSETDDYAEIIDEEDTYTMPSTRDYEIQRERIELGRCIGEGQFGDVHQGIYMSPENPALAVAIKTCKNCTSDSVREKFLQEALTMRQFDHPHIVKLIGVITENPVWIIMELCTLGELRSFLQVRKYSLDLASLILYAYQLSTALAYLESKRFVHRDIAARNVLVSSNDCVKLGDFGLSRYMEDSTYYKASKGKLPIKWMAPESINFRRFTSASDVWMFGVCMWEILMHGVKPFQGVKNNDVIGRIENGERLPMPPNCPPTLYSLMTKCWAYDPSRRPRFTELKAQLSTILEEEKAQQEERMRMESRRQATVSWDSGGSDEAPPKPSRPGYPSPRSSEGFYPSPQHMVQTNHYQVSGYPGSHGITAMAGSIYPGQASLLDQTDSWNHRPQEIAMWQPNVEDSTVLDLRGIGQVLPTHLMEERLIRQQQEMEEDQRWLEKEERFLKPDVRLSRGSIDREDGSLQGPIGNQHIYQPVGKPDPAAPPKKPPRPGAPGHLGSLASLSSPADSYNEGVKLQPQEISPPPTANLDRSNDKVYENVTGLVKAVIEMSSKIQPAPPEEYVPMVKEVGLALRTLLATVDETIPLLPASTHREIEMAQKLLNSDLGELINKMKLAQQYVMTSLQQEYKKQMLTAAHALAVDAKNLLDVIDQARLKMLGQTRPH
Test [4] has as its system Fibrinogen (Alexa647-labelled). The test can be described thus: fibrinogen binders on compound microarrays, profiling panel, artefact control for SMM control-protein annotation, biochemical, small-molecule microarray, 635/667 nm fluorescence (AID 1131).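 Note: z-score merges 667 nm fluorescence with per-spot signal-to-noise over triplicate slides.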 Conditions: fibrinogen-A647 binding fluorescence, higher = more signal.
Test [5] has as its target Follistatin (Homo sapiens) (UniProt P19883). As to the kind of experiment: follistatin binders on small-molecule microarrays, primary screen, biochemical, small-molecule microarray, 635/667 nm fluorescence (AID 1132). The following applies: FST binding, 635 nm fluorescence, higher = more signal.
Test [6] has as its target Fibroblast growth factor 2 (Homo sapiens) (UniProt P09038). The test can be described thus: FGF2 binders on small-molecule microarrays, primary screen, biochemical, small-molecule microarray, 635/667 nm fluorescence (AID 1133). Conditions: small-molecule microarray binding, FGF2, fluorescence 635/667; higher = more signal.
Test [7] can be described thus: mitochondrial membrane potential change in A549 cells, profiling panel, cell-based, JC-1 fluorescence, basal, 24 h, 100 nL (AID 1138).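 Note: A549 lung adenocarcinoma cells under basal conditions with no added stimulus; test concentration not given here.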 Conditions: higher = more signal.
Test [8] concerns Lefty1. As to the kind of experiment: Lefty1 binders on small-molecule microarrays, primary screen, biochemical, small-molecule microarray, 635/667 nm fluorescence (AID 1139). Conditions: small-molecule microarray binding, fluorescence 635/667; higher = more signal.
Test [9] deals with wheat germ agglutinin (Triticum aestivum), Alexa647-labelled. The test can be described thus: wheat germ agglutinin binders on compound microarrays, profiling panel, artefact control for SMM control-protein annotation, biochemical, small-molecule microarray, 635/667 nm fluorescence (AID 1140).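 Note: score merges 667 nm feature emission with signal to noise over triplicate slides.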 Conditions: WGA-A647 binding, 635 nm fluorescence, higher = more signal.
In test [10] the target is Luciferin 4-monooxygenase (Photinus pyralis) (UniProt P08659). The test can be described thus: firefly luciferase enzyme inhibitors, primary screen, biochemical, luminescence, purified enzyme, 2006 set (AID 1141).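 Note: cell-free assay with purified firefly luciferase at 100 ng per well in PBS; test concentration not given here.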 Conditions: SteadyGlo luminescence, 30 min, higher = more signal, called active from +8 up or from −8 down.
Chain of Luciferin 4-monooxygenase (Photinus pyralis) (P08659 whole entry, looked up): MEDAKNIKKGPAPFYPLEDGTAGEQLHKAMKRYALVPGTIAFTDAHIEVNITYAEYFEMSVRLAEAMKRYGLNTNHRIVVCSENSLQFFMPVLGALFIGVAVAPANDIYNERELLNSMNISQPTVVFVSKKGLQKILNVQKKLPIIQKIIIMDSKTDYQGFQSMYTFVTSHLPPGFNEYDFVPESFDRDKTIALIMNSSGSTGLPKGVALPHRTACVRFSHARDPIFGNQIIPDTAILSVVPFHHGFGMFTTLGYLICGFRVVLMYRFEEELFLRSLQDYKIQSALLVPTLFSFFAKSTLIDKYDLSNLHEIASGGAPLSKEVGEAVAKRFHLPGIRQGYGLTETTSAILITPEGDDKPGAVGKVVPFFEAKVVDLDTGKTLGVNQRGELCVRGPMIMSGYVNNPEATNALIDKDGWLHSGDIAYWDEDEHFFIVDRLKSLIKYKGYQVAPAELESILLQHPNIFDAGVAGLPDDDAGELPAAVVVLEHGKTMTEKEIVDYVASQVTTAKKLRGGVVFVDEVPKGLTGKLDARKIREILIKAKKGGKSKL
Test [11] deals with Wnt5a (protein binding on small-molecule microarray). As to the kind of experiment: Wnt5a binders on small-molecule microarray, primary screen, biophysical, 635/667 nm fluorescence (AID 1142).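 Note: fluorescence read at 667 nm with signal to noise per printed feature.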 Conditions: 635 nm fluorescence, higher = more signal.
Test [12] is described as follows: cell viability in Huh7 cells, primary screen, cytotoxicity control for HCV replication inhibitor project, CellTiter-Glo luminescence, basal, 48 h (AID 1143).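 Note: Huh7 hepatoma cells carrying a hepatitis C replication reporter with no stimulus; test concentration not given here.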 Conditions: Huh7 HCV replicon, higher = more signal, called active from +8 up or from −8 down.
Test [13] can be described thus: P. aeruginosa biofilm formation inhibitors, primary screen, PAO1 strain, BacTiter-Glo luminescence, LB-PBS (AID 1144). The following applies: 12 h, higher = more signal.
The nature of test [14]: CREB reporter modulators without forskolin, primary screen, cell-based, PC12, CRE-LacZ reporter, unstimulated (AID 1145). The following applies: no forskolin, luminescence, 4.5 h, higher = more signal, called active from +8 up or from −8 down.
A short description of test [15]: CREB reporter modulators under forskolin, primary screen, cell-based, PC12, CRE-LacZ reporter, forskolin-stimulated (AID 1146).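 Note: PC12 cells with 6xCRE LacZ reporter stimulated by forskolin 10 µM; beta-galactosidase reporter signal reflecting CREB driven transcription.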 The following applies: luminescence, 4.5 h, higher = more signal, called active from +8 up or from −8 down.
For test [16], the target named is Streptavidin (Streptomyces avidinii) (UniProt P22629). As to the kind of experiment: streptavidin binders on small-molecule microarray, primary screen, artefact control for SMM compound annotation, biophysical, 635/667 nm fluorescence (AID 1147).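 Note: signal reflects streptavidin binding to arrayed compounds as a control protein.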 The following applies: streptavidin binding, higher = more signal.
Chain of Streptavidin (Streptomyces avidinii) (P22629 whole entry, looked up): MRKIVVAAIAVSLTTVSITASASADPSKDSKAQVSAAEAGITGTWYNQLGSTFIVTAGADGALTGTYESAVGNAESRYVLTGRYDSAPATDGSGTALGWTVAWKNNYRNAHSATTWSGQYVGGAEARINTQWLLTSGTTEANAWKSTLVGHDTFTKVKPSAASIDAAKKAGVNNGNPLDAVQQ
A short description of test [17]: small-molecule binders of probe aInhba, primary screen, biochemical, small-molecule microarray, 635/667 nm fluorescence (AID 1148).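 Note: score merges 667nm spot fluorescence with signal-to-noise for antibody binding to printed compounds.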 The following applies: higher = more signal.
The target in test [18] is Torsin-1A (Homo sapiens) (UniProt O14656). As to the kind of experiment: torsin A binders from cell lysate, primary screen, small-molecule microarray, wild-type, 635/667 nm (AID 1149). The following applies: COS7 hTOR1A-WT lysate, 635 nm fluorescence, higher = more signal.
Chain of Torsin-1A (Homo sapiens) (O14656 whole entry, looked up): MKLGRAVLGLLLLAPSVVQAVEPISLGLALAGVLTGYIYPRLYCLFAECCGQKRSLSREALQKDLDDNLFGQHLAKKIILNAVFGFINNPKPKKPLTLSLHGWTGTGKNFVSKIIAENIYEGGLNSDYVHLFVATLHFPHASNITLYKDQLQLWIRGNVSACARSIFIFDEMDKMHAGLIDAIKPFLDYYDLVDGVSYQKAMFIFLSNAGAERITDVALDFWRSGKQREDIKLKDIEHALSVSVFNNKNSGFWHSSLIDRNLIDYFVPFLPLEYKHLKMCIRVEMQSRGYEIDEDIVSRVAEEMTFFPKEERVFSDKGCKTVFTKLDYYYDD
For test [19] the target is unchanged. The test can be described thus: small-molecule binders of mutant TOR1A in lysate, primary screen, cell lysate, small-molecule microarray, COS7 lysate, 635/667 nm fluorescence (AID 1150).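 Note: score pools 667 nm emission and signal to noise measuring lysate protein binding.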 Conditions: COS7 hTOR1A mutant lysate, 635 nm fluorescence, higher = more signal.
For test [20], the system named is Sonic hedgehog protein (Shh). As to the kind of experiment: small-molecule binders of Shh protein, primary screen, biochemical, small-molecule microarray, 635/667 nm fluorescence (AID 1151).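 Note: Shh protein binding to compounds spotted on small-molecule microarray slides; score combines spot fluorescence intensity with signal-to-noise across triplicate slides.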 Conditions: small-molecule microarray binding, 635 nm fluorescence; higher = more signal.

Chain of Fibroblast growth factor 2 (Homo sapiens) (P09038 whole entry, looked up): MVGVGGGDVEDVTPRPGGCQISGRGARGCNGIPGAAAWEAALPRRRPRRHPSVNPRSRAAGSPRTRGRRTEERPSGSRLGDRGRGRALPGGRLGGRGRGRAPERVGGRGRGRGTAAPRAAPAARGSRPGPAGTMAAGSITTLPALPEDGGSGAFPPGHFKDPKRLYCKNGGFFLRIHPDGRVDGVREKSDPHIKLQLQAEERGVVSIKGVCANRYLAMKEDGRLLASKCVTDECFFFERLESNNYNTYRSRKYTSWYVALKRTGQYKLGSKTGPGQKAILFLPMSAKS
Chain of Follistatin (Homo sapiens) (P19883 whole entry, looked up): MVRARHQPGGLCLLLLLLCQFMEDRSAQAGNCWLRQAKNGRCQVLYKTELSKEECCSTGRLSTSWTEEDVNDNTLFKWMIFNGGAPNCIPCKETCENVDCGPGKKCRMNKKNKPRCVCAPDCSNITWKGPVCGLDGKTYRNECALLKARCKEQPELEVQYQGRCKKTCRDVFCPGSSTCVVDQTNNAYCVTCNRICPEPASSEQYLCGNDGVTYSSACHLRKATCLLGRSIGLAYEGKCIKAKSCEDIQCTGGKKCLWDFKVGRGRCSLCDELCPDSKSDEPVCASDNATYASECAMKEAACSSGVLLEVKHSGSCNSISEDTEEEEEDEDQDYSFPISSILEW

Take `COC(=O)[C@@]1(Cc2ccc(OC)cc2)[C@H]2c3cc(C(=O)N(C)C)n(CCF)c3C[C@H]2CN1C(=O)c1ccccc1`: the composite z-score is 1.9 in [1]; 1.25 in [2]; 0.842 in [3]; 1.01 in test [4]; 0.887 in test [5]; 0.127 in test [6]. For the same compound, the composite z-score in [8] is -0.698; in test [9], 1.32; in test [11], 0.17; in test [16], 2.2; in test [17] it was 0.515; in test [18], 0.3. Further, the composite z-score in test [19] is 0.541; in test [20] it was -0.379. In addition, the z-score is 0.486 in [7]; 0.948 (inactive) in [10]; -2.15 (inactive) in test [12]; 0.475 (inactive) in test [13]; 1.35 (inactive) in [14]; -0.715 (inactive) in test [15].
Take `COc1ccc([Si](C)(C)[C@@H]2[C@@H](CC(=O)N3Cc4ccccc4C[C@H]3CO)O[C@]3(C(=O)N(Cc4cccc(N5CCCCC5=O)c4)c4ccccc43)[C@H]2C)cc1`: the composite z-score in test [1] came out at 1.02; in test [2] it was 1.13; in test [3] it was 0.739; in [4], 0.641; in [5], 1.36; in test [6], 1.57. In addition, the composite z-score was 1.5 in test [8]; 0.676 in [9]; 0.41 in test [11]; 0.287 in test [16]; 0.17 in test [17]; 0.652 in [18]. Moreover, the composite z-score in test [19] worked out at 0.101; in test [20] it was 1.76. The z-score in [7] is -0.96; in [10], 0.227 (inactive); in [12] it was -3.71 (inactive); in test [13], 0.723 (inactive); in test [14] it was 1.88 (inactive); in test [15], -0.136 (inactive).
`[N-]=[N+]=Nc1ccccc1C[C@]1(C(=O)NCCN2CCOCC2)N=C(c2ccc(OCCCO)cc2)O[C@H]1c1ccccc1N=[N+]=[N-]`: the composite z-score in test [1] was 1.55; in test [2] it was 1.24; in test [3] it was -0.0277; in [4], 0.94; in test [5] it was 1.39; in test [6] it was 1.65. Moreover, the composite z-score was determined as 0.499 in [8]; 0.687 in [9]; 0.682 in [11]; 0.678 in [16]; 0.726 in test [17]; 0.818 in test [18]. Moreover, the values for the composite z-score in test [19] and in test [20] were 0.954 and 0.926, respectively. The z-score in [7] was 2.42; in test [10], -5.36 (inactive); in [12] it was -3.68 (inactive); in test [13], -0.933 (inactive); in test [14], 0.573 (inactive); in test [15] it was -1.29 (inactive).
For `C=C(CCCC)/C(=C/C[C@H](OC(=O)c1ccncc1)c1ccc(CO)o1)c1cc(C(=O)OC)ccc1OC`, the composite z-score in test [1] is 0.872; in test [2], 1.19; in [3], -0.0174; in test [4] it was 0.826; in test [5], 0.899; in test [6] it was 1.08. For the same compound, the composite z-score in test [8] was 1.28; in [9], 1.04; in test [11], 0.0136; in [16] it was 0.551; in test [17] it was 0.221; in test [18], 0.428. In addition, the composite z-score in test [19] came out at 0.646; in [20] it was 1.63. The z-score in test [7] was -0.648; in test [10] it was -1.19 (inactive); in [12], -0.441 (inactive); in test [13], -0.525 (inactive); in test [14] it was 0.201 (inactive); in test [15] it was 2.68 (inactive).
`COCCCNC(=O)[C@@H]1c2ccccc2C(=O)N(c2ccc(C)cn2)[C@H]1c1ccc(CO)cc1`: the composite z-score in test [1] was -0.346; in [2], -1.11; in [3], -1.24; in test [4] it was -1.04; in test [5], -1.25; in test [6], -2.41. The composite z-score was -1.03 in test [8]; 0.0195 in test [9]; -1.53 in test [11]; -1.6 in test [16]; -0.159 in test [17]; -2.83 in [18]. The composite z-score is -2.65 in test [19] and -1.2 in test [20]. Further, the z-score in [7] is -0.758; in test [10], 0.195 (inactive); in test [12] it was -0.17 (inactive); in test [13], -0.894 (inactive); in [14] it was -0.374 (inactive); in test [15] it was -0.563 (inactive).

These data come from PubChem BioAssay.
